Results published in the antibiotic and cytotoxicity screens of Wong et al. (2023).
Among all 39,000 compounds or so, about 1,500 (3.8%) were called active. The sample as a whole holds a higher share of actives than the screen did.

These compounds were tested on HSkMC (human skeletal muscle cells) (assay: cytotoxicity call (relative viability < 0.9)). Settings: 10 µM.

SMILES	cytotoxicity call
COc1ccc(S(=O)(=O)N(C)C[C@@H]2OCCCC[C@H](C)Oc3ccc(NS(=O)(=O)c4ccc(Cl)cc4)cc3C(=O)N([C@H](C)CO)C[C@@H]2C)cc1	inactive
C[C@H](CO)N1C[C@H](C)[C@H](CN(C)S(=O)(=O)c2ccccc2)Oc2ccc(NC(=O)Cn3cnnn3)cc2CC1=O	inactive
Cn1nc(CN2CCCC2=O)c2c1CN(C(=O)CO)C2	inactive
CC(C)c1cccc(C(C)C)c1NC(=O)Cc1cccs1	inactive
CC(C)NC(=O)Nc1ccc2c(c1)CC(=O)N([C@H](C)CO)C[C@@H](C)[C@H](CN(C)S(=O)(=O)c1ccc(Cl)cc1)O2	inactive
N[C@H]1CCCN(c2ncccn2)C1	inactive
CC(C)NC(=O)N(C)C[C@@H]1Oc2c(NC(=O)NC3CCCCC3)cccc2C(=O)N([C@@H](C)CO)C[C@@H]1C	inactive
C[C@@H]1CN([C@H](C)CO)C(=O)Cc2cc(NC(=O)c3ccncc3)ccc2O[C@H]1CN(C)Cc1ccc2c(c1)OCO2	inactive
C[C@H](CO)N1C[C@H](C)[C@H](CN(C)Cc2ccc(C(F)(F)F)cc2)Oc2ccc(NC(=O)Nc3ccc(F)cc3)cc2CC1=O	active
COc1ccc(C#Cc2cccc(-c3nc(C(=O)N4CCN(Cc5ccccc5)CC4)cc4c3[C@@H](CCO)N(S(=O)C(C)(C)C)C4)c2)cc1OC (some centres not stated)	inactive
C[C@@H]1CN([C@@H](C)CO)C(=O)Cc2cc(NC(=O)C3CCCCC3)ccc2O[C@H]1CN(C)Cc1ccc(Cl)c(Cl)c1	inactive
C[C@H](CO)N1C[C@H](C)[C@@H](CN(C)Cc2ccccc2C(F)(F)F)OCc2ccccc2-c2c(n(C)c3ccccc23)C1=O	active
COc1cccc(S(=O)(=O)Nc2ccc3c(c2)[C@@H]2C[C@H](CC(=O)NCC(F)(F)F)O[C@H](CO)[C@@H]2O3)c1	inactive
C[C@H](CO)N1C[C@H](C)[C@@H](CN(C)C(=O)NC2CCCCC2)Oc2ccc(NC(=O)CCN3CCOCC3)cc2C1=O	inactive
C[C@H]1CN([C@@H](C)CO)C(=O)c2cccc(NC(=O)c3ccc(-c4nccs4)cc3)c2O[C@H]1CN(C)Cc1ccc(Oc2ccccc2)cc1	inactive
CC(C)NC(=O)Nc1ccc2c(c1)C(=O)N(C)[C@H]1CC[C@H](CC(=O)NCc3ccc(F)cc3)O[C@H]1CO2	inactive
COc1ccc(CN(C)C[C@H]2OCCCC[C@@H](C)Oc3ccc(NC(=O)Nc4cccc5ccccc45)cc3C(=O)N([C@@H](C)CO)C[C@@H]2C)cc1	inactive
C[C@H]1CCCCO[C@H](CN(C)Cc2ccc(C(F)(F)F)cc2)[C@@H](C)CN([C@@H](C)CO)C(=O)c2cc(NC(=O)Nc3ccc(F)cc3)ccc2O1	inactive
C[C@H]1CN([C@@H](C)CO)C(=O)c2cc(NS(=O)(=O)c3cn(C)cn3)ccc2O[C@@H]1CN(C)C(=O)Nc1ccccc1	inactive
Cc1cc(C)c(NC(=O)CN(CC(=O)O)CC(=O)O)c(C)c1Br	inactive

SMILES	cytotoxicity call
O=C(Nc1ccc2ccccc2c1)c1ccc(Cl)cc1Cl	inactive
C[C@H]1CN([C@@H](C)CO)C(=O)c2cccc(NC(=O)Nc3ccc(C(F)(F)F)cc3)c2O[C@H]1CN(C)Cc1ccc(C(F)(F)F)cc1	inactive
NCc1ccc2nsnc2c1	inactive
CC(C)NC(=O)Nc1ccc2c(c1)CC(=O)N([C@@H](C)CO)C[C@@H](C)[C@@H](CN(C)Cc1ccc3c(c1)OCO3)O2	inactive
COc1ccc(NC(=O)N(C)C[C@@H]2OCCCC[C@@H](C)Oc3ccc(NC(=O)Cc4ccccc4)cc3C(=O)N([C@@H](C)CO)C[C@H]2C)cc1	inactive
COCCOC(=O)N1C(=O)[C@@]2(c3cc(C#Cc4ccc(OC)cc4)ccc31)[C@H](c1ccc(O)cc1)N1[C@H](c3ccccc3)[C@H](c3ccccc3)OC(=O)[C@H]1[C@@H]2C(=O)NC[C@H](O)c1ccccc1	inactive
Cc1ccc(S(=O)(=O)Nc2ccc3c(c2)C(=O)N([C@H](C)CO)C[C@H](C)[C@H](CN(C)S(C)(=O)=O)OCCCC[C@@H](C)O3)cc1	inactive
O=C(C[C@@H]1CC[C@@H]2[C@H](COC[C@@H](O)CN2S(=O)(=O)c2ccc(Cl)cc2)O1)NCC1CCCCC1	inactive
COc1ccc(NC(=O)N2C[C@H](O)COC[C@H]3O[C@H](CC(=O)NC4Cc5ccccc5C4)CC[C@@H]32)cc1	inactive
C[C@H]1CN([C@@H](C)CO)C(=O)Cc2cc(NC(=O)Nc3ccc(C(F)(F)F)cc3)ccc2O[C@H]1CN(C)Cc1ccc(C(=O)O)cc1	inactive
CCc1cc(=O)oc2c(C)c(O[C@@H]3O[C@H](CO)[C@@H](O)[C@H](O)[C@H]3O)ccc12	active
C[C@H]1CN([C@@H](C)CO)C(=O)c2cccc(NC(=O)C3CCOCC3)c2O[C@H]1CN(C)Cc1ccccc1	inactive
C[C@H]1CN([C@@H](C)CO)C(=O)c2cc(NC(=O)Nc3ccc(F)cc3)ccc2O[C@H]1CN(C)Cc1ccc(Cl)c(Cl)c1	inactive
C[C@@H]1CN([C@@H](C)CO)C(=O)c2cccc(NS(C)(=O)=O)c2O[C@H]1CN(C)C(=O)Nc1ccc(C(F)(F)F)cc1	inactive
C/C=C/c1ccc2c(c1)O[C@@H](CN(C)S(=O)(=O)c1ccc(C)cc1)[C@@H](C)CN([C@@H](C)CO)S2(=O)=O	inactive
C[C@H]1CN([C@@H](C)CO)C(=O)c2cc(NC(=O)Nc3ccc(C(F)(F)F)cc3)ccc2O[C@H]1CN(C)Cc1ccc(C(F)(F)F)cc1	active
COc1ccc(NC(=O)Nc2ccc3c(c2)C(=O)N([C@H](C)CO)C[C@H](C)[C@@H](CN(C)Cc2ccc4c(c2)OCO4)OCCCC[C@H](C)O3)cc1	inactive
COc1ccc(S(=O)(=O)N(C)C[C@H]2OCCCC[C@@H](C)Oc3ccc(NC(=O)Nc4ccc5c(c4)OCO5)cc3C(=O)N([C@@H](C)CO)C[C@@H]2C)cc1	inactive
C[C@H]1CN([C@@H](C)CO)C(=O)c2cccc(NC(=O)Nc3ccc(F)cc3)c2O[C@H]1CN(C)Cc1ccc(-c2ccccc2)cc1	inactive
C[C@@H]1CN([C@H](C)CO)C(=O)c2cc(NC(=O)Nc3ccc(C(F)(F)F)cc3)ccc2O[C@@H](C)CCCCO[C@@H]1CN(C)C(=O)Cc1ccccc1	active

SMILES	cytotoxicity call
COc1cc2nccc(Oc3ccc(NC(=O)C4(C(=O)Nc5ccc(F)cc5)CC4)cc3)c2cc1OC	active
CN1C(=O)c2cc(NC(=O)Nc3ccccc3F)ccc2OC[C@@H]2O[C@H](CC(=O)NCc3ccc(-c4ccccc4)cc3)CC[C@H]21	inactive
CC1(C)OC(=O)C2(C(=O)O1)[C@@H](c1ccc(-c3cccc(-c4ccc(C(=O)O)cc4)c3)cc1)CC(=O)C[C@H]2c1ccccc1	inactive
C[C@H]1CN([C@@H](C)CO)C(=O)Cc2cc(NC(=O)C3CCCCC3)ccc2O[C@@H]1CN(C)Cc1ccc(C(F)(F)F)cc1	inactive
Cc1noc(C)c1NC(=O)Nc1ccc2c(c1)C(=O)N([C@@H](C)CO)C[C@@H](C)[C@@H](CN(C)CC1CCCCC1)OCCCC[C@H](C)O2	inactive
Cc1noc(C)c1NC(=O)Nc1ccc2c(c1)C(=O)N([C@@H](C)CO)C[C@H](C)[C@@H](CN(C)S(=O)(=O)c1ccc(Cl)cc1)OCCCC[C@@H](C)O2	inactive
NCc1cn(-c2ccccc2)nc1C12CC3CC(CC(C3)C1)C2	active
CC(=O)[C@]1(N)Cc2c(O)c3c(c(O)c2[C@@H](O[C@H]2C[C@H](O)[C@H](O)CO2)C1)C(=O)c1ccccc1C3=O	active
CC(C)(C)NC(=O)C[n+]1cccc(/C=N/O)c1	inactive
COc1ccc(-n2cc(C(=O)NO)nn2)cc1	active
CC(=O)O[C@H]1C[C@@]2(C)[C@H]3CC=C4[C@@H](C[C@@H](O[C@H]5O[C@@H](CO)[C@@H](O)[C@@H](O)[C@@H]5O)[C@@H](O)C4(C)C)[C@@]3(C)CC[C@@]2(C)[C@@H]1C(C)(O)C(=O)CCC(C)(C)O (some centres not stated)	inactive
COc1ccccc1-c1cccc(-c2nc(C(=O)NCc3ccncc3)cc3c2[C@@H](CCO)N([S@](=O)C(C)(C)C)C3)c1	inactive
CC(C)(C)[S@](=O)N1Cc2cc(C(=O)N3CCCCC3)nc(-c3cccc(C4=CCCC4)c3)c2[C@@H]1CCO	inactive
C[C@@H]1CN([C@@H](C)CO)C(=O)Cc2cc(NC(=O)Nc3ccc(C(F)(F)F)cc3)ccc2O[C@@H]1CN(C)Cc1ccc(C(F)(F)F)cc1	active
C=CC[C@@H](CC(=O)N(CCO)Cc1ccccc1)C(=O)N[C@@H](COC(=O)[C@H](CC=C)Cc1ccc(F)cc1)Cc1c[nH]c2ccccc12	active
C[C@@H]1CCCCO[C@@H](CN(C)Cc2ccc(C(F)(F)F)cc2)[C@H](C)CN([C@H](C)CO)C(=O)c2cc(NC(=O)Nc3ccc(C(F)(F)F)cc3)ccc2O1	inactive
Cc1ccc(S(=O)(=O)Nc2ccc3c(c2)CC(=O)N([C@H](C)CO)C[C@@H](C)[C@@H](CN(C)Cc2ccc(-c4ccccc4)cc2)O3)cc1	active
Cc1noc(C)c1S(=O)(=O)Nc1ccc2c(c1)C(=O)N([C@@H](C)CO)C[C@@H](C)[C@@H](CN(C)Cc1ccc(C(F)(F)F)cc1)OCCCC[C@@H](C)O2	inactive
